# Most compounds without a hit are left out; they make up all but 4.7% or so of the library.
# D1 agonist – Allosteric Agonists of the Human D1 Dopamine Receptor: qHTS; HEK293 T-REx D1 cells, calcium flux, agonist mode; activation, % at 2 µM; 360,000 tested, 1% active; also: 0% is about no effect
#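 Agonism was scored from calcium flux recorded over 180 s (1 read/s) after pintool compound addition, following a 10-cycle baseline. Cells were inducible force-coupled HEK293 TREx D1, plated overnight at 30 C and loaded with no-wash calcium dye.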
# D1 PAM – Potentiators of Human D1 Dopamine Receptor: qHTS | D(1A) dopamine receptor (Homo sapiens), P21728 | HEK293 TREx D1 cells, calcium flux, dopamine EC20 potentiation | potentiation, % at 10 µM | 360,000 tested, 0.036% active | AID 504651, 2011; in the data active = potentiation above about 30%; also: 0% is about no effect
# TRHR enhancer – qHTS for Small Molecule Agonists and Allosteric Enhancers of Human TRH Receptor: Primary Screen for Enhancers. AID 493056, 2011. 360,000 tested, 0.66% active. Thyrotropin-releasing hormone receptor (Homo sapiens), P34981. TRHR cells, fluo-8 calcium fluorescence, EC20 TRH enhancement. enhancement, % at 2 µM; in the data active = enhancement above about 30%; also: 0% is about no effect
# Target sequence (P34981 whole entry, looked up): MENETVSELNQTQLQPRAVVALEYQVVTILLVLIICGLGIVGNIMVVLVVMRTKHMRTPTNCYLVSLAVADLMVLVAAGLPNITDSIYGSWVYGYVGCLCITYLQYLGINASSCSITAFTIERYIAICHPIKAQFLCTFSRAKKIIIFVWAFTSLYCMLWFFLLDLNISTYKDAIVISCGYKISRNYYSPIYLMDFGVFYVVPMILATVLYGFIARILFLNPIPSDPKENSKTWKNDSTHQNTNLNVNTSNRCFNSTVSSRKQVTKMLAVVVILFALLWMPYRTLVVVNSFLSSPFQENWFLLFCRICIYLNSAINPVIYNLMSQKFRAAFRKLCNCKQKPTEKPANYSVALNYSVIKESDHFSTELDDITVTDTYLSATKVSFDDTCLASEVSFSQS
#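 TRHR-expressing cells loaded with fluo-8 calcium dye were read kinetically (ex 480/em 530) during compound addition, then stimulated with an EC20 of TRH (10 nM final). Enhancement of the Gq-mediated intracellular calcium response was scored.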
# D1 antagonist – Antagonist of Human D 1 Dopamine Receptor: qHTS; HEK293 TREx D1 cells, calcium flux, dopamine EC80; stronger effect = lower value; D(1A) dopamine receptor (Homo sapiens), P21728; 360,000 tested, 3.2% active; activity change, negative = inhibition, % at 10 µM; in the data active = activity change below about -30%; also: % is scaled to controls: 0 for no effect and ±100 for the full control effect
#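 Inducible Hek293 Trex D1 cells (tetracycline, overnight, 30 C). Calcium dye 30–90 min RT. Antagonist mode: EC80 dopamine added after 180 s compound read.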
# TRHR agonist – qHTS for Small Molecule Agonists and Allosteric Enhancers of Human TRH Receptor: Primary Screen for Agonists; 360,000 tested, 0.18% active; activation, % at 2 µM; TRHR cells, calcium flux fluo-8, FDSS agonist mode; also: 0% is about no effect
#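 TRHR-expressing cells, plated overnight in medium with 10% serum, were loaded with fluo-8 calcium dye at room temperature. After a 10 s baseline, library compound was pin-added and calcium release was recorded kinetically (ex 480/em 530) as agonist response.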
# Active calls of the source: *; ! = not active in a repeat. Rule as the data show it, unless noted: active = activation above about 30%; inactive = the rest.
SMILES,D1 agonist,D1 PAM,TRHR enhancer,D1 antagonist,TRHR agonist
C=C[C@@](C)(O)CC[C@@H]1[C@@]2(C)CCCC(C)(C)[C@@H]2CC[C@@]1(C)O,49*,9,-6,-1,-1
O=C(Nc1c[nH]c(=O)[nH]c1=O)c1ccccc1Cl,1,-2,30*,3,0
COc1ccc(C(=O)/C=C/c2ccc(N(C)C)cc2)c(OC)c1,295*,-5,8,4,127*
COc1ccccc1C(=O)NC(=S)Nc1ccc(Cc2ccncc2)cc1,19,39*,-6,48,3
Cc1ccc(NC(=O)CCCSc2ccccc2)cc1S(=O)(=O)N1CCOCC1,4,-15,14,-40*,1
N#C/C(=C\c1ccc(-c2ccc(C(=O)O)cc2)o1)c1nc2ccccc2[nH]1,43*,-2,4,3,31*!
Cc1ccccc1OCC(O)Cn1nnc2ccccc21 (stereo unspecified),20,-9,-3,-55*,-1
Fc1ccccc1COc1ccc(Br)cc1CNCC1CCCO1 (stereo unspecified),12,-12,-3,-50*,0
CCOC(=O)c1sc(NC(=O)c2cccc(S(=O)(=O)N3CCc4ccccc43)c2)c(C#N)c1C,20,-11,-2,-32*,2
CC(C)c1nn2c(=O)cc(COC(=O)c3cccc(NC(=O)CCc4ccccc4)c3)nc2s1,5,-1,-1,-12,0
CCOC(=O)C(NC(=O)Nc1ccc(F)cc1F)(Oc1ccc(F)cc1)C(F)(F)F (stereo unspecified),2,0,6,-85*,1
Cc1cccc(N2CCN(S(=O)(=O)c3ccc4c(c3)C(C(C)C)C(=O)N4)CC2)c1C (stereo unspecified),6,0,2,-37*,-1
Nc1cc(=O)nc(SCC(=O)Nc2ccc(F)cc2)n1-c1ccccc1Cl,1,-4,9,3,1
COc1ccccc1CCn1cc(C#N)c(=O)[nH]c1=O,2,-1,8,4,0
COc1ccc(C(=O)NNc2ncnc3c2cnn3-c2ccc(C)cc2C)cc1,-4,0,0,-2,-1
COc1ccc(Cc2nc(-c3ccc(-n4cccc4)cc3)no2)cc1OC,32*,5,1,-39*,0
COc1cc(CC(=O)Nc2ccc(Cl)c(C(F)(F)F)c2)cc(OC)c1OC,12,-3,1,-35*,2
Cc1ccc([N+](=O)[O-])c(Oc2ncnc3c2oc2ccccc23)c1,0,-1,4,-10,-1
COc1cc(SC)ccc1C(=O)Nc1cccc(S(=O)(=O)NC2=NCCCCC2)c1,11,-6,-13,-38*,0
COc1ccc([C@H]2CC(=O)C=C(c3cc4ccccc4s3)C2)cc1OC,2,4,-8,-48*,0
COc1ccc(-c2cn3nc(N4CCC(C(=O)Nc5cccc(OC)c5)CC4)sc3n2)cc1,-1,-2,3,5,0
COc1cc(OC)cc(-c2nnc(SCC(=O)N3CCC(C)CC3)o2)c1,-2,0,-4,16,-1
CCCCCOc1ccc(C(=O)OCC(=O)Nc2cc(C)on2)cc1,4,6,31*,-3,2
Cc1cc(C)n(CCc2nc3c4ccccc4nc(N4CCN(c5ccccc5)CC4)n3n2)n1,0,-1,-6,8,0
COc1cc2[nH]c(=O)n(CCC(=O)NCCCN3CCN(c4ccccc4F)CC3)c(=O)c2cc1OC,2,-9,-3,-42*,0
SMILES,D1 agonist,D1 PAM,TRHR enhancer,D1 antagonist,TRHR agonist
Cc1cccc(N2CCN(C(=O)CCCn3c(=O)[nH]c4ccsc4c3=O)CC2C)c1 (stereo unspecified),1,-3,4,3,-1
CC1CCCCC1NC(=O)/C(C#N)=C/c1ccc(F)c(F)c1 (stereo unspecified),0,-4,6,-45*,1
Cc1ccc(C(=O)Nc2cccc(-c3nc4cccnc4s3)c2C)cc1,1,-3,7,-4,0
COc1ccc(N2C(=O)c3cccc4cccc(c34)C2=O)cc1,1,-4,-2,8,0
O=C(C1CC1)N1CCc2cc(S(=O)(=O)N(CCO)Cc3ccccc3)ccc21,11,-5,-5,-40*,0
CC1=C(C(=O)OCc2ccccc2)C(c2cccc(Cl)c2Cl)NC(=O)N1CCCCCC(=O)O (stereo unspecified),2,0,3,-33*,0
CN(C)S(=O)(=O)c1ccc2c(c1)N(CC(=O)Nc1ccc(OC(F)(F)F)cc1)C(=O)CS2,4,8,-2,1,2
Cc1ccc(OCCC(=O)OCC(=O)Nc2ccc3c(c2)OCO3)cc1,4,-6,-3,-64*,0
CN(Cc1ccco1)c1ncnc2ccc(-c3ccccc3Cl)cc12,18,-10,9,-40*!,0
CC(C)c1ccc(NS(=O)(=O)c2ccc3[nH]cc(C(=O)N4CCCC4)c(=O)c3c2)cc1,-1,0,-2,6,0
COc1ccc(-n2c(SCC(=O)Nc3ccc(C)cc3)nc(O)c(Cc3ccccc3)c2=O)cc1,6,1,3,-51*,0
CCCCCCCCC1=NCCc2c1[nH]c1ccccc21,38*,-11,6,-14,1
CCCCCc1ccc(OCCCC[n+]2cccc(C)c2)c(CCCCC)c1,4,-4,-1,15,0
CCOc1ccccc1NC(=S)NC(=O)C1CCCCC1,3,18,3,13,0
COc1ccc(S(=O)(=O)N2CCCC(C(=O)NCc3ccccc3)C2)cc1 (stereo unspecified),18,-6,-2,-31*,0
O=C(Nc1ccc(F)cc1)C1CCN(S(=O)(=O)c2ccc3c(c2)CCCN3C(=O)C2CCC2)CC1,0,-6,-2,-22,0
Cc1ccc(OCC(=O)NCC2(N3CCN(C)CC3)CCCCC2)cc1,20,0,-1,9,1
O=C(NC(=S)Nc1ccc(N2CCCCC2)cc1)c1cccs1,0,6,1,-6,1
COc1ccc(CNC(=O)Cc2ccc(NC(=O)N3CCCCc4ccccc43)cc2)cc1,9,-4,6,1,0
CC(=O)Nc1ccc(N2C(=O)c3cccc4c(O)ccc(c34)C2=O)cc1,283*,12,35*,2,199*
CCc1ccccc1NC(=O)c1cn(C)c(=O)c2ccccc12,-2,0,-2,-69*,0

# Source: PubChem
